# CYP2C19 inh: blockers of cytochrome P450 2C19 activity – biochemical, luminescence, ADME assay, primary screen | P33261 | CYP2C19 Supersomes, luciferin-H EGE luminescence, 30 min | inhibition, % at 5 µM | 96,000 compounds, 21% hits | AID 778, 2007;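 active means CYP2C19 inhibition above a set limit at 5 µM in the primary screen, cut at about 50% in these data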;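 further: plate controls were negative control wells for no effect and 2.5 mM tranylcypromine positive control for full effect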
# CYP2C19 activ: human CYP2C19 activators, primary screen, biochemical, luminescence; recombinant CYP2C19, luciferin-H EGE luminescence; hits give high values; 0 = fully inhibited enzyme, 1 = untreated enzyme; activation factor at 5 µM; 96,000 tested, under 10 active; AID 1025, 2008;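 active means activation factor of at least 2 at 5 µM in the primary screen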;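 further: 0 = wells with 2.5 mM tranylcypromine and 1 = vehicle-only wells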
# CYP2C9 activ: human CYP2C9 activators, primary screen, biochemical, luminescence | Cytochrome P450 2C9 (Homo sapiens), P11712 | recombinant CYP2C9, luciferin-H conversion; hits give high values; factor 1 = untreated enzyme, 0 = blocked | activation factor at 5 µM | 96,000 compounds, 1.4% hits;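 active means activation factor of 2 or more for CYP2C9 at a 5 µM dose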;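 further: 0 = sulfaphenazole-blocked wells and 1 = vehicle-only wells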
# CYP2C9 inhib: blockers of cytochrome P450 2C9 activity – biochemical, luminescence, ADME assay, primary screen | P11712 | CYP2C9 Supersomes, luciferin-H conversion | inhibition, % at 5 µM | 96,000 compounds, 20% hits | AID 777, 2007;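 active means blocking of liver enzyme CYP2C9 beyond about 50% at 5 µM, limit read from the data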
# Cav32 inh: Cav3.2 calcium influx blockers – cell-based, Fluo-4 calcium fluorescence, FDSS, MLSMR library, primary screen | AID 449739, 2010 | 100,000 compounds, 4% hits | Cav3.2-expressing cells; hits give low values | B-score at 10 µM;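 active means single-dose well whose peak fluorescence ratio is a statistical outlier from its plate by either plate-standardised score or position-corrected B-score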
# * = called active by the depositor; · = no result given. Only some compounds are listed: those with a hit (about 27% of all), similar ones and a draw of the others.
SMILES,CYP2C19 inh,CYP2C19 activ,CYP2C9 activ,CYP2C9 inhib,Cav32 inh
Cc1cc(S(=O)(=O)NCCCN2CCOCC2)ccc1F,28.9,0.7,1.1,-7.4,0.0123
COc1ccc(CCn2c(N)c(C#N)c3nc4ccccc4nc32)cc1OC,97.9*,0,0.6,40.4,0.464
Cc1ccc2c(c1)nnn2C1CCN(S(=O)(=O)c2cccc(S(=O)(=O)N(C)C)c2)CC1,86.1*,0.1,0.5,45.5,1.39
Cc1ccc(NS(=O)(=O)c2cc(C(=O)NCc3ccccn3)ccc2Cl)cc1,72.9*,0.3,0.5,54.9*,0.0229
N#Cc1c2n(c3c(=O)n(Cc4ccc(Cl)cc4)cnc13)CCCC2,99.9*,0,0.4,62.4*,0.964
FC(F)(F)c1nc2ccccc2nc1N/N=C\c1ccccc1,20.7,0.8,0.8,24.8,·
Cc1csc(NC(=O)c2ccoc2C)n1,100.0*,0,0.2,80.0*,0.383
O=C(O)CCn1[nH]c(=O)ccc1=O,·,·,·,·,-0.0342
O=C(NC(Nc1nc2ccccc2s1)(C(F)(F)F)C(F)(F)F)c1ccccc1,75.9*,0.2,0.1,91.8*,-2.59
Cc1ccc(Cn2cnc3c(nnn3Cc3ccc(Cl)cc3)c2=O)cc1,20.7,0.8,0.8,17.5,-0.971
CCn1c(SCC(=O)NC(C)C)nnc1-c1cccs1,12.5,0.9,1,-2.2,-1.73
O=C(c1ccc(F)cc1)C1CCN(C(=S)Nc2ccccc2)CC1,49.5,0.5,0.6,42.2,·
CCc1c(O)cc2n(c1=O)-c1ccc(Cl)cc1C2(C)C,·,·,·,·,-0.137
Cc1cccc(C)c1NS(=O)(=O)c1ccc(F)cc1,98.7*,0,0.3,75.0*,-1.77
COc1ccc(CCN2CC34C=CC(O3)C(C(=O)NCc3ccccc3Cl)C4C2=O)cc1OC (stereo not given),4.6,1,1,4.5,0.814
O=C(CCSCc1ccccc1F)N1CCN(c2ccccn2)CC1,50.3*,0.5,0.2,77.4*,-0.478
C=CCn1c(Cc2cccs2)nnc1SC/C=C/c1ccccc1,70.1*,0.3,0.4,57.7*,-1.76
CCc1ccc2[nH]c(=O)c(CN(Cc3ccc(OC)cc3)Cc3nnnn3CCOC)cc2c1,54.6*,0.5,0.4,57.0*,-3.44
COc1ccc(-n2c(O)c(Cc3ccccc3)c(=O)n3nc(-c4ccccc4)c(=O)cc23)cc1,·,·,·,·,0.852
CCc1cccc(NC(=O)CCSCCC(=O)Nc2cccc(CC)c2)c1,22.8,0.8,0.4,61.5*,-7.46*
COc1cc(C2C(C#N)=C(N)Oc3n[nH]c(C)c32)ccc1OC(=O)c1ccccc1 (stereo not given),-6.6,1.1,0.9,9.4,0.552
CCN(CC)S(=O)(=O)c1cc(F)ccc1OC,·,·,·,·,0.87
CCc1sc(NS(C)(=O)=O)nc1-c1ccccc1,10.1,0.9,0.8,18.4,0.271
CCc1cc2c(NCCC(=O)O)ncnc2s1,12.2,0.9,0.9,11.8,0.413
O=C(c1ccc(N2C(=O)CCC2=O)cc1)N1CCN(c2ccccc2)CC1,2.4,1,0.8,22.9,-0.122
SMILES,CYP2C19 inh,CYP2C19 activ,CYP2C9 activ,CYP2C9 inhib,Cav32 inh
O=C(CC1CCCC1)NCCc1cn2ccccc2n1,67.7*,0.3,0.8,20.9,·
CCc1nc2sc(C)c(C)c2c(=O)n1CCO,-13.2,1.1,1.1,-14.1,0.507
O=C(COc1ccc(S(=O)(=O)N2CCCC2)cc1Cl)Nc1ccc2c(c1)OCO2,5.9,0.9,1.1,-7.9,0.444
Cc1ccc(S(=O)(=O)CC(c2ccccc2)N2CCOCC2)cc1 (stereo not given),56.8*,0.4,1,-1.4,0.377
CCN(CC)S(=O)(=O)c1cccc(C(=O)NC(C(=O)Nc2nnc(C)s2)C(C)C)c1 (stereo not given),43.1,0.6,0.2,78.1*,0.728
COC(=O)c1ccc2c(c1)S(=O)(=O)NC(=NCc1ccco1)S2,21.7,0.8,1.2,-22.2,0.00311
CCCCCCn1c(N2CCC(C(N)=O)CC2)nc2c1c(=O)[nH]c(=O)n2C,24.8,0.8,1,-2.6,1.74
COc1ccc(F)cc1S(=O)(=O)Nc1ccc2c(c1)OCCO2,34.1,0.7,0.9,7.3,0.304
Cc1cc(C)c2nc(SCC(=O)Nc3ccc(S(=O)(=O)N4CCCC4)cc3)c(C)cc2c1,37.9,0.6,0.1,88.0*,-1.29
CC(C)(C)NC(=O)CSc1nc2ccc(NC(=O)CSc3nnnn3Cc3ccccc3)cc2s1,52.4*,0.5,0.5,48.8,-0.467
O=C(Nc1ccc(Cl)cn1)C1CCCN1S(=O)(=O)c1ccccc1 (stereo not given),21.6,0.8,0.2,80.4*,0.184
CSC1=NCCN1C(=O)c1c(F)cccc1F,11.3,0.9,0.9,9.5,-0.0155
O=C(CCCCCn1c(SCC(=O)c2ccccc2)nc2ccccc2c1=O)NCc1ccco1,82.5*,0.2,0,97.6*,-0.446
O=Cc1c(-[n+]2ccccc2)nc([O-])n1-c1ccccc1,-6.2,1.1,1.8,-82.0,-0.184
COC(=O)c1ccc(Cl)c(NS(=O)(=O)c2ccc3c(c2)OCCO3)c1,86.8*,0.1,0.6,37.1,-5.39*
CCOCC(=O)Nc1cccc(OC)c1,·,·,·,·,0.025
Cn1c(=O)c2c(nc(NCc3ccc4c(c3)OCO4)n2Cc2ccccc2Cl)n(C)c1=O,0.7,1,1,1.4,0.448
Cc1ccc(C)c(-n2c(C)cc(/C=N/NC(=O)c3c(C)nc4cc(C)ccn34)c2C)c1,·,·,·,·,-3.12
COc1cccc(C2c3c(oc4cc(C)c(C)cc4c3=O)C(=O)N2CCCN(C)C)c1 (stereo not given),8.2,0.9,0.7,34.7,1.65
COCC(=O)Nc1cc(C(=O)Nc2ccccc2C)ccc1Cl,17.0,0.8,0.7,29.7,0.738
CCOc1ccc(-c2nc(C#N)c(N3CCN(Cc4ccccc4)CC3)o2)cc1,36.2,0.6,0.3,66.7*,-0.489
O=C(NCc1ccc2c(c1)OCO2)c1ccc(COc2cccc(Cl)c2)o1,64.1*,0.4,0.1,88.2*,·
O=C1NC(c2cn(-c3ccccc3)nc2-c2cccs2)C(C(=O)c2cccnc2)C(O)(C(F)(F)F)N1 (stereo not given),4.3,1,0.9,14.5,-0.761
CCOC(=O)c1cc(-c2ccc(/C=C3/C(=O)NC(=O)C(C#N)=C3C)o2)ccc1Cl,19.1,0.8,0.3,71.2*,0.0642

# Source: PubChem
